Screens deposited in PubChem by several laboratories.
TNAP act mid DEA: human TNAP enzyme activators, primary screen, biochemical, luminescent, intermediate phosphate acceptor level; Alkaline phosphatase, tissue-nonspecific isozyme (Homo sapiens), P05186; purified TNAP, CDP-star luminescence, 100 mM DEA, 30 min; stronger effect = higher value; scale: 0 levamisole-inhibited, 1 vehicle-only enzyme; activation factor at 20 µM; 64,000 tested, under 10 active; AID 813, 2007;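 active means activation factor of at least 2 at 20 µM, relative to controls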
DUSP1 inh: MKP-1 phosphatase inhibitors, primary screen, biochemical, in vitro | AID 374, 2006 | inhibition, %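 (compounds tested at a single concentration somewhere between 10 and 100 µM)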 | hit rate 0.15% among 65,000 | recombinant MKP-1, OMFP hydrolysis fluorescence;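 active means inhibition above about 50%, limit read from the data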
Hsp90 inh: tumor Hsp90 inhibitors, primary screen, cell lysate, fluorescence polarization, NCI-N417 lysate; Heat shock protein HSP 90-alpha (Homo sapiens), P07900; Cy3B-geldanamycin FP displacement; inhibition, % at 30 µM; hit rate 0.35% among 64,000;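 active means inhibition above 50%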
PLAP act: PLAP enzyme activators, biochemical, luminescence, HTS. Alkaline phosphatase, placental type (Homo sapiens), P05187. purified PLAP enzyme, luminescent substrate read-out; stronger effect = higher value. activation fold at 20 µM. hit rate 1.2% among 96,000. AID 696, 2007; in the data active means activation fold above about 2
HePTP inhibitor: inhibitors of human HePTP phosphatase, primary screen, biochemical, absorbance, leukemia target | inhibition, % at 20 µM | hit rate 0.64% among 110,000 | recombinant HePTP phosphatase activity, OD absorbance | AID 521, 2006; in the data active means inhibition above about 50%
Cdc25B block: inhibitors of Cdc25B phosphatase catalytic domain, primary screen, biochemical, OMFP fluorescence | M-phase inducer phosphatase 2 (Homo sapiens), P30305 | recombinant Cdc25B, OMFP fluorescence Ex485/Em525 | inhibition, %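 (compounds tested at 10 µM final in the well)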 | hit rate 0.1% among 65,000 | AID 368, 2006; in the data active means inhibition above about 50%
Target sequence (P30305 whole entry, looked up, the tested form may be a part): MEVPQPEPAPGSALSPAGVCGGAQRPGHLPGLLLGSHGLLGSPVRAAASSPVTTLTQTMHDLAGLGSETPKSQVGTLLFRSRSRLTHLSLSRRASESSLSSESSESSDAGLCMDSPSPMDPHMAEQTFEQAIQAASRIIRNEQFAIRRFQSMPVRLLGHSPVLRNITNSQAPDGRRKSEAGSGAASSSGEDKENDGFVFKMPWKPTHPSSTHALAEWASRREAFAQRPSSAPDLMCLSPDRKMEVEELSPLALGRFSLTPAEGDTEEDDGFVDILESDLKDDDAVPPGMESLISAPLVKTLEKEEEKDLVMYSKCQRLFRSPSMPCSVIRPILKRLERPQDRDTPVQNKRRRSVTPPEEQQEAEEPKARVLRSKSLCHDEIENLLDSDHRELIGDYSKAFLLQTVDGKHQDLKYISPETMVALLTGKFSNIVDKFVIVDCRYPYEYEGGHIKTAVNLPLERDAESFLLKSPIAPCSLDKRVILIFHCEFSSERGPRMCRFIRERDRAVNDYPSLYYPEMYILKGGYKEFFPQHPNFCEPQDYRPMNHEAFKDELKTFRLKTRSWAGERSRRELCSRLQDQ
Of the large screens only hits and unclear results are named; the others gave an inactive call. Sampled rows, rich in hits. Any-hit rate of the full collection: about 1.5%.

COc1ccc(C2CC(=O)C3=C(C2)OC2=C(C(=O)CC(c4ccc(OC)cc4)C2)C3c2ccc(OC)c(OC)c2)cc1 (centres undefined)	none (no result: TNAP act mid DEA, DUSP1 inh, Hsp90 inh, PLAP act, Cdc25B block)
O=c1c2ccccc2c(=O)c2c1c(O)cc1sc3ccccc3[nH]c12	none (no result: TNAP act mid DEA, DUSP1 inh, Hsp90 inh, PLAP act, Cdc25B block)
COc1ccc(C(=O)Nc2nc(N3C(=O)c4ccccc4C3=O)n(-c3ccccc3)n2)cc1	PLAP act 2.2 (no result: TNAP act mid DEA, DUSP1 inh, Hsp90 inh, HePTP inhibitor, Cdc25B block)
O=C(N/N=C/c1ccco1)c1cc(-c2ccc(Cl)cc2)n[nH]1	none (no result: TNAP act mid DEA, DUSP1 inh, Hsp90 inh, PLAP act, Cdc25B block)
COc1cc(/C=N/NC(=S)Cc2ccccc2)cc(OC)c1OC	HePTP inhibitor 103.9 (no result: TNAP act mid DEA, DUSP1 inh, Hsp90 inh, PLAP act, Cdc25B block)
CCOc1ccc(NC(=O)NCCCn2c(C)nc3cc(C)c(C)cc32)cc1	PLAP act 2.2 (no result: TNAP act mid DEA, DUSP1 inh, Hsp90 inh, HePTP inhibitor, Cdc25B block)
O=C(Nc1ncc2c(n1)-c1ccccc1CC2)c1ccc(F)cc1	none (no result: TNAP act mid DEA, DUSP1 inh, Hsp90 inh, HePTP inhibitor, Cdc25B block)
CN(Cc1cccs1)S(=O)(=O)c1cccs1	none
CCOC(=O)N1CCN(C(=O)CCCn2c(=S)[nH]c3ccc(Br)cc3c2=O)CC1	PLAP act 2 (no result: TNAP act mid DEA, DUSP1 inh, Hsp90 inh, HePTP inhibitor, Cdc25B block)
Cc1ccc(NC(=O)N(Cc2ccccc2)C(C)C2CC2)cc1 (centres undefined)	HePTP inhibitor 102.4 (no result: TNAP act mid DEA, DUSP1 inh, Hsp90 inh, PLAP act, Cdc25B block)
CC(C1CC1)N(Cc1ccccc1)C(=O)c1ccc(F)cc1 (centres undefined)	none (no result: TNAP act mid DEA, DUSP1 inh, Hsp90 inh, PLAP act, Cdc25B block)
COc1cc2c(cc1NC(=O)COc1ccc(C)cc1Br)oc1ccccc12	none (no result: TNAP act mid DEA, DUSP1 inh, Hsp90 inh, PLAP act, Cdc25B block)
COc1cc(C2/C(=C(\O)c3ccc(Cl)cc3)C(=O)C(=O)N2CCCCCC(=O)O)ccc1O (centres undefined)	none (no result: TNAP act mid DEA, DUSP1 inh, Hsp90 inh, PLAP act, Cdc25B block)
COc1cc(C(=O)Nc2cc(-c3ccccc3)[nH]n2)cc(OC)c1OC	PLAP act 2.3
N#CC(C#N)=C/C(=C/C(C#N)C#N)c1ccccc1	none (no result: TNAP act mid DEA, DUSP1 inh, Hsp90 inh, PLAP act, Cdc25B block)
O=S(=O)(CCc1ccccc1)/N=C/c1cc(Br)ccc1O	none (no result: TNAP act mid DEA, DUSP1 inh, Hsp90 inh, PLAP act, Cdc25B block)
Cc1cccc2c(=O)oc(-c3cccc([N+](=O)[O-])c3)nc12	none (no result: TNAP act mid DEA, DUSP1 inh, Hsp90 inh, PLAP act, Cdc25B block)
O=c1cc(-c2cc(O)c3c(O)c4ccccc4c(O)c3c2O)c(=O)c2c(=O)c3ccccc3c(=O)c1=2	HePTP inhibitor 84.0 (no result: TNAP act mid DEA, DUSP1 inh, Hsp90 inh, PLAP act, Cdc25B block)
CCOC(=O)c1ccccc1-n1c(C)cc(C2N=C(N)Nc3nc4ccccc4n32)c1C (centres undefined)	PLAP act 2.5 (no result: TNAP act mid DEA, DUSP1 inh, Hsp90 inh, HePTP inhibitor, Cdc25B block)
NC1=NC(c2ccc(Br)cc2)n2c(nc3ccccc32)N1 (centres undefined)	PLAP act 2.2
O=C(Nc1nc(N2C(=O)c3ccccc3C2=O)n(-c2ccccc2)n1)c1ccc(F)cc1	PLAP act 2.1 (no result: TNAP act mid DEA, DUSP1 inh, Hsp90 inh, HePTP inhibitor, Cdc25B block)
COc1ccc(/C=C2/C=C(c3ccc(C)cc3)OC2=O)cc1OC	none (no result: TNAP act mid DEA, DUSP1 inh, Hsp90 inh, PLAP act, Cdc25B block)
CC(=O)Nc1nc(N2C(=O)c3ccccc3C2=O)n(-c2ccccc2)n1	none
O=C1NCCCc2c1oc1ccc(O)cc21	Cdc25B block 50.4
CCOC(=O)c1ccc(Nc2nc3nonc3nc2NC(C)C)cc1	none (no result: TNAP act mid DEA, DUSP1 inh, Hsp90 inh, PLAP act, Cdc25B block)
Cc1ccc(-c2cc(C(=O)N/N=C/c3ccco3)[nH]n2)cc1	PLAP act 2.2 (no result: TNAP act mid DEA, DUSP1 inh, Hsp90 inh, Cdc25B block)
NC(=O)NC(=O)c1nc2ccccc2[nH]c1=O	none (no result: TNAP act mid DEA, DUSP1 inh, Hsp90 inh, PLAP act, Cdc25B block)
CCOC(=O)N1CCN(C(=O)CCCn2c(=S)[nH]c3ccccc3c2=O)CC1	none
CC1(C)CC(=O)C2=C(C1)N(c1ccc(F)cc1)C(=O)CC2c1ccccc1 (centres undefined)	none (no result: TNAP act mid DEA, DUSP1 inh, Hsp90 inh, HePTP inhibitor, Cdc25B block)
S=C(S)N(CCN(Cc1cccs1)C(=S)S)Cc1cccs1	HePTP inhibitor 67.2 (no result: TNAP act mid DEA, DUSP1 inh, Hsp90 inh, PLAP act, Cdc25B block)
O=C(CN1CCN(Cc2ccccc2)CC1)N1CCCc2c1c(=O)oc1ccc(O)cc21	none
COc1cc(C(=O)Nc2nc(OC)c(-c3ccccc3)c(OC)n2)cc(OC)c1OC	none
Cc1c(NC(=O)CN(c2cccc([N+](=O)[O-])c2)S(=O)(=O)c2ccccc2)c(=O)n(-c2ccccc2)n1C	none (no result: TNAP act mid DEA, DUSP1 inh, Hsp90 inh, PLAP act, Cdc25B block)
CCOC(=O)c1c(C)oc2c1c(C=NCC1CCCO1)c(O)c1ccccc12 (centres undefined)	Hsp90 inh 64.0
NC1=NC(c2ccccc2)n2c(nc3ccccc32)N1 (centres undefined)	none (no result: TNAP act mid DEA, DUSP1 inh, Hsp90 inh, PLAP act, Cdc25B block)
CCOC(=O)c1c(C)oc2c1c(C=NCc1ccccn1)c(O)c1ccccc12	none
CC(C)CCNC(=O)CN(C(=O)Cn1nnc(-c2ccccc2F)n1)c1cccc2c1CCCC2	PLAP act 2.6 (no result: TNAP act mid DEA, DUSP1 inh, Hsp90 inh, HePTP inhibitor, Cdc25B block)
